Results filed as inconclusive are left out. Calls of active or inactive are those of the source. Calls come from the whole dose curve; as a rule, active = well fitted curve in the direction sought with a large enough effect; inconclusive = small, poorly fitted or top-dose-only effect, or another doubt; inactive = no such curve, though single readings can be large; an effect the other way counts as inactive or inconclusive.
Assays:
[1] = target: Phospholipid hydroperoxide glutathione peroxidase GPX4 (Homo sapiens) (UniProt P36969); test: Primary qHTS Assay for Inhibitors of Recombinant Selenoprotein Glutathione Peroxidase 4 (GPX4) (AID 1845192); details: recombinant GPX4, GR-coupled NADPH fluorescence, 15 min; series mostly up to 50 µM; note: nearly all actives have a fitted effect of over 65% in size; for activity change, negative = inhibition: % is set by controls: 0 for no effect and ±100 for the full control effect
Chain of Phospholipid hydroperoxide glutathione peroxidase GPX4 (Homo sapiens) (P36969 whole entry, looked up): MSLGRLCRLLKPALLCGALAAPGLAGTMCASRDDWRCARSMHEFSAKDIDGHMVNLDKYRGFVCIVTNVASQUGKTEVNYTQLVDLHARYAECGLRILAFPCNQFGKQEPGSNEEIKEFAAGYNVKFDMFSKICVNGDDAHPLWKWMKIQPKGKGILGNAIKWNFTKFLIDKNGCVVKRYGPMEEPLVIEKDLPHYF
How it was run: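 qHTS, GR-coupled: GPX4 200 nM + cpd 30 min RT → GSH 1 mM, NADPH 0.5 mM, GR 100 nM → CHP 0.5 mM start; fluor 340/450 at t0 and t15 min; no-enzyme wells as control.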

[2] = target: Luciferin 4-monooxygenase (Photinus pyralis) (UniProt P08659); test: Primary firefly luciferase (FLuc) qHTS assay for identification of artifact compounds. (AID 1845220); details: purified firefly luciferase, luminescence, 5 min; series mostly up to 54.1 µM; note: nearly all actives have a fitted effect of over 60% in size; note: potency is the fitted concentration of half-maximal effect;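 for activity change, negative = inhibition: plate controls were DMSO vehicle for no effect and no enzyme for full effect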
How it was run: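 Reaction readout was CCD-imaged luminescence, taken 5 min after adding 10 nM purified firefly enzyme to compound-treated wells holding 10 uM luciferin and ATP in pH 7.6 buffer.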

[3] = Primary fluorescence-based thiol-reactive (MSTI) qHTS assay for identification of artifact compounds. (AID 1845221); details: MSTI thiol-reactivity probe, 1 h; series mostly up to 53.8 µM; note: nearly all actives have a fitted effect of over 65% in size; note: potency is the fitted concentration of half-maximal effect;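 for activity change, negative = thiol reactive: thiol-reactive compounds lower the probe fluorescence signal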
How it was run: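 Curve-fitted percent inhibition (4-parameter Hill) derived from fluorescence, Ex 525/Em 598 nm, scaled with Acetyl-MSTI and MSTI; 1 h incubation at room temperature.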

[4] = test system: Nanoluciferase (engineered Oplophorus gracilirostris luciferase); test: Primary Nanoluciferase (NLuc) qHTS assay for identification of artifact compounds. (AID 1845222); details: NLuc-conditioned medium, Nano-Glo luminescence, 5 min; series mostly up to 54.1 µM; note: potency is the fitted concentration of half-maximal effect;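 for activity, negative = inhibition: NLuc secreted into diluted conditioned medium of S16 cells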
How it was run: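 Concentration-response data were obtained by luminescence after 5 min with Nano-Glo substrate at 1:100. The enzyme was diluted S16 NLuc-expressing cell medium, preincubated with compound for 15 min at RT. Curves were fitted with a 4-parameter Hill model.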

[5] = Primary redox qHTS assay for identification of artifact compounds. (AID 1845223); details: Amplex Red/HRP redox cycling with DTT, fluorescence; series mostly up to 53.8 µM;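 note: 0% = DMSO and 100% = reference compound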
How it was run: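 Redox-cycling detection via DTT (250 uM final) oxidation coupled to Amplex Red (25 uM)/HRP (250 mU/mL) in HBSS. 15 min preincubation plus 30 min after DTT, room temperature. Ex/Em 525/598 nm; 4-parameter Hill fit against DMSO and 10 uM DA3003.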

O=C(O)COCCN1CCN([C@H](c2ccccc2)c2ccc(Cl)cc2)CC1
inactive: Potency [1] | Potency [2] | Potency [3] | Potency [4] | Potency [5]

Cc1noc(-c2ccc(-c3ccc(CC(=O)O)cc3)cc2)c1NC(=O)O[C@H](C)c1ccccc1
inactive: Potency [1] | Potency [2] | Potency [3] | Potency [5]
active: Potency [4] 10.7 µM

CCOc1ccc(S(=O)(=O)n2c(C)nc3ccccc32)cc1
inactive: Potency [1] | Potency [2] | Potency [3] | Potency [4] | Potency [5]

CC1(C)CCCC2(C)C(C(=O)O)=CCC12 (stereo not given)
inactive: Potency [1] | Potency [2] | Potency [3] | Potency [4] | Potency [5]

CC1COC2(OC3CC4C5CC(O[C@@H]6O[C@H](C)[C@@H](O[C@@H]7O[C@@H](C)[C@H](O)[C@@H](O)[C@H]7O)[C@H](O)[C@H]6O)C6CC(O)CCC6(C)C5CCC4(C)C3C2C)C(O)C1 (stereo not given in full)
inactive: Potency [1] | Potency [2] | Potency [3] | Potency [4] | Potency [5]

O=C(NCc1ccc(S(=O)(=O)c2cc(F)cc(F)c2)cc1)c1ccc2nccn2c1
inactive: Potency [1] | Potency [2] | Potency [3] | Potency [4] | Potency [5]

Cc1cnc(NC(=O)Nc2cc(Br)c(C)cc2OCC2CNCCO2)cn1 (stereo not given)
inactive: Potency [1] | Potency [2] | Potency [3] | Potency [4] | Potency [5]

CC(c1ncncc1F)C(O)(Cn1cncn1)c1ccc(F)cc1F (stereo not given)
inactive: Potency [1] | Potency [2] | Potency [3] | Potency [4] | Potency [5]

O=C1C=CC2OC(c3ccccc3)C(O)C2O1 (stereo not given)
active: Potency [3] 23.8 µM
inactive: Potency [1] | Potency [2] | Potency [4] | Potency [5]

OCCc1ccc(O[C@@H]2O[C@H](CO)[C@@H](O)[C@H](O)[C@H]2O)cc1
inactive: Potency [1] | Potency [2] | Potency [3] | Potency [4] | Potency [5]

C/C(=C\CCC(C)CCO)C(=O)O[C@@H]1[C@@H](O)[C@H](OC2OC=C(C(=O)O)C3CCC(C)(O)C23)O[C@H](CO)[C@H]1O (stereo not given in full)
active: Potency [3] 8.22 µM
inactive: Potency [1] | Potency [2] | Potency [4] | Potency [5]

CN1CCN(C2CCC(n3cc(-c4ccc(Oc5ccccc5)cc4)c4c(N)ncnc43)CC2)CC1 (stereo not given)
inactive: Potency [1] | Potency [2] | Potency [3] | Potency [4] | Potency [5]

O=C(O)Cc1ccc2oc(-c3ccc(NC(=O)/C=C/c4ccc(Br)cc4)c(F)c3)nc2c1
inactive: Potency [1] | Potency [2] | Potency [3] | Potency [4] | Potency [5]

CC(=O)N[C@@H](CCCCN)C(=O)N(C)[C@@H](CC(C)C)C(=O)N[C@H](C(=O)N(C)[C@@H](Cc1ccccc1)C(=O)N[C@H](Cc1ccccc1)C(N)=O)C(C)C
inactive: outcome [1] inactive [at 4.52 µM] | activity change, negative = inhibition [2] 1.94% [at 6.45 µM] | activity change, negative = thiol reactive [3] 50.7% [at 6.41 µM] | activity, negative = inhibition [4] 2.14% [at 6.45 µM] | redox activity (% of DA3003) [5] -1.23% [at 6.41 µM]

O=C(Nc1ccc(Cl)cc1F)c1ccccc1O
inactive: Potency [1] | Potency [3] | Potency [4] | Potency [5]
active: Potency [2] 1.2 µM

C=CC(C)(O)CC[C@H]1C(=C)CCC2[C@](C)(C(=O)O)CCC[C@@]21C (stereo not given in full)
inactive: Potency [1] | Potency [2] | Potency [3] | Potency [4] | Potency [5]

COc1ccc(-c2ccc(-c3cn(C(=O)N4CCCCC4c4ccccc4)nn3)cc2)cc1 (stereo not given)
inactive: Potency [1] | Potency [2] | Potency [3] | Potency [4] | Potency [5]

O=C(N/N=C/c1ccc(O)c(O)c1)c1cc2ccccc2cc1O
active: Potency [3] 0.707 µM
inactive: Potency [1] | Potency [2] | Potency [4] | Potency [5]

CCCCCCOc1cc2c(cc1N(C)c1ncc(C(=O)O)cn1)C(C)(C)CCC2(C)C
inactive: Potency [1] | Potency [2] | Potency [3] | Potency [4] | Potency [5]

COc1ccc(CCC(=O)c2c(O)cc(O)cc2O[C@@H]2O[C@H](CO)[C@@H](O)[C@H](O)[C@H]2O)cc1
inactive: Potency [1] | Potency [2] | Potency [4] | Potency [5]
active: Potency [3] 10.3 µM

COc1cc(/C=C/C=O)cc(OC)c1O[C@@H]1O[C@H](CO)[C@@H](O)[C@H](O)[C@H]1O
inactive: Potency [1] | Potency [2] | Potency [4] | Potency [5]
active: Potency [3] 14.7 µM

COc1ccc(CCO[C@@H]2O[C@H](CO[C@@H]3OC[C@H](O)[C@H](O)[C@H]3O)[C@@H](O)[C@H](O)[C@H]2O)cc1
active: Potency [3] 10.3 µM
inactive: Potency [1] | Potency [2] | Potency [4] | Potency [5]

C[C@@H]1O[C@@H](O[C@H]2[C@H](O)[C@@H](O[C@@H]3O[C@H](CO)[C@@H](O)[C@H](O[C@@H]4O[C@H](CO)[C@@H](O)[C@H](O)[C@H]4O)[C@H]3O)[C@H](O[C@H]3CC[C@@]4(C)C(=CC[C@@H]5C4CC[C@@]4(C)C5C[C@@H]5OC6(CC[C@@](C)(CO[C@@H]7O[C@H](CO)[C@@H](O)[C@H](O)[C@H]7O)O6)[C@@H](C)[C@@H]54)C3)O[C@@H]2CO)[C@H](O)[C@H](O)[C@H]1O (stereo not given in full)
inactive: activity change, negative = inhibition [1] -8.14% [at 9.73 µM] | activity change, negative = inhibition [2] -3.7% [at 11.6 µM] | activity change, negative = thiol reactive [3] 201% [at 11.5 µM] | activity, negative = inhibition [4] -0.894% [at 11.6 µM] | redox activity (% of DA3003) [5] 7.08% [at 11.5 µM]

Reference: PubChem BioAssay (NCATS)
